Data taken from PubChem BioAssay (NCI).
About 83,000 compounds went through this panel and 20% of them were active in at least one assay; those are over-represented in the sample as a whole.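 In brief: 96-well plates, 48 h treatment, single concentration, percent growth endpoint.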 Active and inactive are the calls of the source. How the source made its calls: active means growth percent below 10; inactive means the rest.

System: HL-60(TB) leukemia
Test: NCI-60 one-dose screen, 48 h (100 = growth as untreated, 0 = no growth, -100 = all killed)
Details: 10 µM unless noted

| Compound | growth |
| --- | --- |
| C[C@@H]1CC[C@@H]2[C@@H]1[C@H](OC(=O)/C=C/c1ccccc1)[C@]1(CCCOCCOCCOCCOC(=O)CCCC[C@@H]3SC[C@@H]4NC(=O)N[C@@H]43)C[C@@H](OC(=O)CO)[C@@]2(C)O1 | 98.1% (inactive) |
| COc1ccc(C(=O)COc2cccc(/C=C3\Cc4ccccc4C3=O)c2)cc1 | 73.4% (inactive) |
| COC(=O)C1=Nc2ccc(F)cc2/C1=C/c1sc(=S)[nH]c1O | -28.8% (active) |
| O=[N+]([O-])c1ccc(-c2cc3c(Nc4ccc(Cl)c(C(F)(F)F)c4)ncnc3s2)cc1 | -41.3% (active) |
| N#C/C(=C1C=C/C(=N/O)C(Br)=C/1)c1ccccc1 | -20.5% (active) |
| CCOc1nc(-c2ccccc2)cc2c(O)c(C(=O)NCCCO)[nH]c(=O)c12 | 177% (inactive) |
| O=C(NCCNc1nccc(-c2c(-c3cccc(F)c3)nc3sccn23)n1)c1ccc(Cl)cc1 | 99.1% (inactive) |
| COc1cc(-c2ncn(/C=C\c3nnco3)n2)cc(C(F)(F)F)c1 | 11.2% (inactive) |
| COc1cc(OC)c2sc(-c3ccc(-n4cncc4-c4ccc(N)cc4)cc3)nc2c1 | 52.6% (inactive) |
| COc1ccc(-c2nnc(COc3ccc(NS(=O)(=O)c4ccc(OC)cc4)cc3F)o2)cc1 | 76.6% (inactive) |
| CN(C)c1ccc(N=Nc2ccc(Br)cn2)c(O)c1 | -41.4% (active) |
| CCOC(C=O)OCC | 104% (inactive) |
| O=c1ccc(=O)n(-c2nc(-c3ccc([N+](=O)[O-])cc3)cs2)[nH]1 | 89% (inactive) |
| C=C1c2c(C)nn(-c3ccc(O)cc3)c2N(C)C23C[C@@H]1C1(C)c4c(C)nn(-c5ccc(O)cc5)c4N(C)C(C)(C[C@H]12)C3 (stereo not given in full) | 4.76% (active) |
| O=C(Oc1cccnc1)c1ccsc1Nc1ccnc(C(F)(F)F)c1 | 25.9% (inactive) |
| Oc1ccc(CNNc2ccnc3c(O)cccc23)c2cccnc12 | -7.85% (active) |
| O=C1/C(=C/c2ccc(F)cc2)C=C(c2ccccc2)N1CCc1ccccc1 | 81% (inactive) |
| Clc1ccc(N2N=C(c3cccc(Nc4ccncc4)c3)CC2c2ccccc2)cc1 (stereo not given) | 85.4% (inactive) |
| O=C(Nc1ccccc1)Oc1cccc2cccnc12 | 57.3% (inactive) |
| COc1cc(N2C(=O)c3nccnc3C2=O)cc(OC)c1OC | 90.3% (inactive) |

| Compound | growth |
| --- | --- |
| COc1ccc(CN2CCC(N3CCCC3=O)c3cc(Cl)ccc32)cc1 (stereo not given) | 80.2% (inactive) |
| CCCCN1c2nc3ccccc3cc2Sc2cc3ccccc3nc21 | 101% (inactive) |
| CCCCOc1ncnc2nc[nH]c12 | 99.4% (inactive) |
| C#C[C@]1(O)CC[C@H]2[C@@H]3CC=C4c5sc(Nc6cc(F)ccc6F)nc5CC[C@]4(C)[C@H]3CC[C@@]21C | -1.19% (active) |
| CN1CCN(CCCOc2cccc3nc(Nc4ccc(F)c(F)c4)ccc23)CC1 | 38.8% (inactive) |
| COc1ccc(/C=N\NC(=O)CN2CCN(c3cc4c(cc3F)c(=O)c(C(=O)N/N=C/c3ccc(OC)cc3)cn4C3CC3)CC2)cc1 | 86.6% (inactive) |
| COC(=O)[C@H]1CCCN1C(=O)[C@H]1CCCN1C(=O)[C@@H](Cc1c[nH]c2ccccc12)NC(=S)Nc1cc(C(F)(F)F)cc(C(F)(F)F)c1 | 31.2% (inactive) |
| O=C(/C=C/c1ccc(Cl)cc1)c1ccc(NC(=O)N2CCN(c3cc4c(cc3F)c(=O)c(C(=O)O)cn4C3CC3)CC2)cc1 | 94.2% (inactive) |
| FC(F)(F)Oc1cccc(-c2cc(NCCCCCCNc3cc(-c4cccc(OC(F)(F)F)c4)nc4ccc(N5CCCC5)cc34)c3cc(N4CCCC4)ccc3n2)c1 | 21.7% (inactive) |
| CCO/C=N/NC(=O)c1ccncc1 | 102% (inactive) |
| CCN(CC)CCN1C(=O)c2c(c(C)c3c(oc4cc(O)ccc43)c2C)C1=O | -50.6% (active) |
| O=C1/C(=C/c2ccc(-c3ccc(Cl)cc3)o2)SC(=S)N1CCc1ccc(O)cc1 | 8.32% (active) |
| O=S1(=O)N(CCNc2nccc(-c3c(-c4cccc(O)c4)nc4sccn34)n2)CCN1Cc1ccccc1 | 91.8% (inactive) |
| CN1/C(=C\C(I)C(I)C2=[N+](C)c3ccccc3C2(C)C)C(C)(C)c2ccccc21 (stereo not given) | -20.1% (active) |
| CCCCCCCCCCCCCCNCc1ccccc1 | 51.9% (inactive) |
| Cc1cc2ccccc2c2cc3ccccc3cc12 | 49.4% (inactive) |
| COc1ccc2nc(/C=C/c3ccc(N(C)C)cc3)sc2c1 | 51.1% (inactive) |
| CC/C=C\C/C=C\C[C@H](O)C/C=C1/C(=O)C=C[C@@H]1C/C=C\CCCC(=O)O | 32.6% (inactive) |
| CN1C(=O)N(C)C2C1NN=c1s/c(=C\c3ccc([N+](=O)[O-])cc3)c(=O)n12 (stereo not given) | 7.14% (active) |
| COc1ccc(Nc2c3c4c(cccc4[nH]c2=O)C(=O)c2ccccc2-3)cc1 | -60.4% (active) |
